Reference: PubChem BioAssay (NCI)
About 83,000 compounds went through this panel and 20% of them were active in at least one assay; those are over-represented in the sample as a whole.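 Each cell line was grown in a 96-well plate and treated with one concentration of compound for 48 hours. Values below 10 were considered active.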 Unmarked numbers belong to inactive results. The source made the active and inactive calls.

The compounds below were run on NCI-H23 lung (assay: NCI-60 one-dose screen, 48 h (100 = growth as untreated, 0 = no growth, -100 = all killed)). Settings: 10 µM unless noted.
Protocol: Growth inhibition of the NCI-H23 human Non-Small Cell Lung tumor cell line is measured as a screen for anti-cancer activity. Cells are grown in 96 well plates and exposed to the test compound for 48 hours. Compounds are tested at a single concentration, which is 10^-5 M for most compounds. The reported endpoint is percent growth (GI% or GIPRCNT), where numbers from 0 - 100% represent growth inhibition, and numbers from -100% - 0 represent cell death. For example, a value of 40 represents 60% growth inhibition. A value of 0 means no net growth occurred over the course of the experiment. A value of -40 indicates 40% of cells at the beginning of the experiment died by the end of the experiment. A value of -100 means all cells are dead at the end of the experiment.
NCI-60 Human Tumor Cell Lines Screen was performed using the standard one-dose NCI protocol, which is described in more detail at https://dtp.cancer.gov/discovery_development/nci-60/default.htm.
Compounds with GIPRCNT values below 10 were considered active. Activity score was based on GIPRCNT using the following formula: […]
Score is 0 for GIPRCNT values of 100 or above, 50 for GIPRCNT values of 0, and 100 for GIPRCNT values of -100.

SMILES | growth
CC(C)CCC[C@@H](C)[C@H]1CC[C@H]2[C@@H]3CC[C@H]4C/C(=N/O)CC[C@]4(C)[C@H]3CC[C@]12C | 107%
O=C(CSc1nc(-c2ccc(Cl)cc2)cn1-c1ccc(Cl)cc1)c1ccc(Br)cc1 | 77.1%
CC(C)C[C@H](NC(=O)Cn1ccc(NCc2ccccc2)cc1=O)B(O)O | 31.7%
Nc1nn2cc(-c3ccc(Cl)s3)nc2c2ccccc12 | 102%
O=C(Nc1ccccc1)OCC1OCOC(COC(=O)Nc2ccccc2)C1OC(=O)Nc1ccccc1 (stereo not given) | 67.1%
Cc1c(C(=O)NCc2ccccc2)[n+](=O)c2cc(F)ccc2n1[O-] | 90.1%
COc1ccc(/C=N/NC(=O)Cn2c(Cc3cccc4ccccc34)nc3ccccc32)cc1 | 90.3%
CCOC(=O)C1=C(C)NC(=O)NC1c1ccc(OCC(=O)N/N=C/c2ccc(Cl)cc2)cc1 (stereo not given) | 105%
Cc1nc2sccn2c1-c1csc(Nc2ccccc2Cl)n1 | 38.2%
O=C(O)c1cccc([N+](=O)[O-])c1/C=C/c1ccccc1 | 102%
CCC1CCc2nc3sc(C(=O)Nc4ccccc4C)c(N)c3cc2C1 (stereo not given) | 51.1%
COc1cc(-c2csc(NC(=O)c3cc(C(F)(F)F)cc(C(F)(F)F)c3)n2)cc(OC)c1OC | -10.2% (active)
COc1cc(C(=O)CCCl)ccc1O | 91.8%
CCNc1nc(N2CC(=O)Nc3cc(OC)ccc32)c2ccccc2n1 | 3.23% (active)
COC12CC(=O)C(C(C)=O)=C(O)C1(C)c1c(O)c(C)c(O)c(C(C)=O)c1O2 (stereo not given) | 50.5%
Cc1c(C2=NNC(c3ccc4c(c3)OCO4)C2)[n+]([O-])c2ccccc2[n+]1[O-] (stereo not given) | 93.8%
O=c1[nH]c(CN2CCN(c3ccccc3F)CC2)nc2sc3c(c12)CCC3 | 105%
COC(=O)c1ccc2nc(-c3cc4ccccc4n3C)n(CCCCOc3cc4c(cc3OC)C(=O)N3CCC[C@H]3C=N4)c2c1 | 7.22% (active)
Cc1ccc(S(=O)(=O)OCC(=O)Nc2ccc(C(=O)O)c(O)c2)cc1 | 131%
CCC#CC[C@H]1C/C=C2/C(=O)C=C[C@@H]2C/C=C\CCCC(=O)O1 | 20.4%

SMILES | growth
CCn1cc(C(=O)O)c(=O)c2cc(F)c(N3CCN(S(=O)(=O)c4c(C)cc(C)cc4C)CC3)cc21 | 77.7%
Cc1cccc(-n2c(C)nc3ccc(NC(=O)NCCCl)cc3c2=O)c1 | 86.8%
COc1ccc(/C=C/C(=O)c2ccc(B(O)O)cc2)cc1O | 88%
O=C(O)c1ccc(-n2c(=O)c3ccccc3c3ccccc3c2=O)cc1 | 102%
c1cncc(CNc2ccccc2-c2nnc(Nc3ccc4c(c3)OCCO4)o2)c1 | 20.9%
Cn1c(=O)c2c(nc3n2CCN(CCc2ccc(OCCN4CCOCC4)cc2)C3)n(C)c1=O | 101%
CCCCNc1nnc(-c2cc(-c3cc4ccccc4o3)nn2-c2ccccc2)o1 | 96.7%
C=C1C(=O)O[C@H]2[C@H]1CC/C(Cn1cc(-c3ccc(N)cc3)nn1)=C\CC[C@@]1(C)O[C@@H]21 | 22.3%
O=C(COc1ccccc1)N1N=C(c2ccc(Cl)cc2)CC1c1c[nH]c2ccccc12 (stereo not given) | 76.1%
Cc1sc2nc(CSc3nnc(-c4ccco4)o3)[nH]c(=O)c2c1C | 121%
COc1ccc(/C=C/c2nc(N3CCOCC3)c3cc(F)c(F)cc3n2)cc1OC | 34.8%
CC(C)CCN(CCCNc1c2c(nc3ccccc13)CCCC2)CCC(C)C | 84.1%
Clc1ccc(/C=C/c2nc(N3CCOCC3)c3nc(Cl)c(Cl)cc3n2)cc1 | 92.2%
O=C(CCl)NCCNc1nccc(Nc2ccc(S(=O)(=O)Nc3ccccn3)cc2)n1 | 22.6%
NCCSC(c1ccccc1)(c1ccccc1)c1ccccc1 | 25.1%
Cc1ccc2c(c1)ncn2-c1ncnc2c1CC(C)c1ccccc1N2C (stereo not given) | 24%
CCCCCC/C=C\CCCCCCCCOc1ccc(CCOP(=O)(O)OCC[N+](C)(C)C)cc1 | 98.8%
O=C(CNC(=O)c1cccc2ccccc12)Nc1ccccc1Oc1ccccc1 | 20.9%
CCC(=O)Oc1cc(/C=C/C(=O)O[C@H]2C[C@H]3CN4CCc5c([nH]c6cc(OC)ccc56)[C@@H]4C[C@@H]3[C@@H](C(=O)OC)[C@@H]2OC)ccc1OC | 86.7%
CC(=O)Nc1ccc(S(=O)(=O)NC(CCC(=O)Nc2ccc(Cl)cc2)C(=O)O)cc1 (stereo not given) | 97.3%
